The full list was thinned out, with hits kept by preference.
RE007 growth inh = less growth of the S. pombe RE007 Vpr strain. hit rate 0.21% among 360,000. S. pombe RE007 Vpr strain, BacTiter-Glo ATP luminescence, 24 h. AID 651644. Potency, µM (highest dose often 92.2 µM), most hits filed as inhibitors; active = well fitted falling curve with a large enough effect; inconclusive = small, poorly fitted or top-dose-only effect; inactive = no such curve, though single readings can be large or run the other way; also: nearly all actives have a fitted effect of over 50% in size
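Fission yeast RE007 carrying one integrated HIV-1 vpr copy, seeded at OD 0.01 in PMG+AL medium with 23 nL pinned compound. Grown 24 h at 30 degrees; viability read by BacTiter-Glo luminescence after 5 min.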
Cycloheximide cs = affects cycloheximide protein synthesis inhibition readout, counter-screen; cell reporter, cycloheximide protein synthesis inhibition counterscreen; max response, %; hit rate 12% among 300,000; AID 2314; in the data active = max response mostly above about 13%, no sharp cut-off; inactive = mostly below about 14%; also: read at 38.3 µM for the half of the compounds with a filed dose
Shiga inhibitor = inhibitors of Shiga toxin in Vero cells. hit rate 9.2% among 290,000. Vero cells, Shiga toxin protein synthesis inhibition reporter. inhibition, % at 38.7 µM; in the data active = inhibition mostly above about 28%, no sharp cut-off; inactive = mostly below about 43%
LmPK inh = inhibitors of Leishmania mexicana pyruvate kinase. purified LmPK, Kinase-Glo ATP luminescence, 1 h. Potency, µM (top dose mostly 57.5 µM), hits mostly inhibitors. hit rate 0.37% among 290,000. AID 1721
Target sequence (Q27686 whole entry, looked up): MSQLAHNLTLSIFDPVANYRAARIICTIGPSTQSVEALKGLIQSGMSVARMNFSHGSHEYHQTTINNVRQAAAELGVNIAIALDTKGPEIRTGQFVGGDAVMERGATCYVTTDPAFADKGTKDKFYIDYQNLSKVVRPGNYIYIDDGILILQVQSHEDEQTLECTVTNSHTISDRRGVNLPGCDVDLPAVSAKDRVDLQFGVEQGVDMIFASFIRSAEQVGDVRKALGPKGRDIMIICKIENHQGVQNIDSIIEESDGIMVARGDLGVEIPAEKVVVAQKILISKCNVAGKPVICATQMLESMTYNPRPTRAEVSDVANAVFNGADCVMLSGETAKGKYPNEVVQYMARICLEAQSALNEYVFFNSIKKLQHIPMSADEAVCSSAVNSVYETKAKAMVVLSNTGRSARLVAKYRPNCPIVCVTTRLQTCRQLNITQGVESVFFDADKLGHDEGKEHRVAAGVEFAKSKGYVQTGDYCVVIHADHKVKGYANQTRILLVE
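In 50 mM imidazole pH 7.2 with 7 mM MgCl2, LmPK (0.1 nM) turned over PEP (0.5 mM) and ADP (0.1 mM) for 1 h at room temperature. Luciferase read-out of ATP.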
Giardia FBPA inh = Giardia lamblia aldolase inhibition; A8B2U2; hit rate 0.71% among 290,000; purified Giardia FBPA; Potency, µM (top dose mostly 59.6 µM), actives largely listed as inhibitors; also: nearly all actives have a fitted effect of over 55% in size
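Giardia FBPA (40 nM reagent) was preincubated 10 min at RT with compound (up to 57.5 uM final), then substrate plus GAPDH/TPI/NAD/arsenate coupling system with diaphorase/resazurin was added; resorufin fluorescence (525/598 nm) was read after 20 min.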
TbPYK inhibitor = T. brucei pyruvate kinase inhibition | Q57TT1 | TbPYK enzyme, Kinase-Glo Plus ATP luminescence, 45 min | Potency, µM (series often up to 76.8 µM), actives largely listed as inhibitors | hit rate 0.12% among 410,000 | AID 624173; also: nearly all actives have a fitted effect of over 50% in size
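Screened from lowest to highest concentration, compounds were pinned into TbPYK/substrate mixtures, and ADP (130 uM final) was added. Plates sat at room temperature for 45 min prior to Kinase-Glo Plus detection by luminescence.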
Hits are given with their value; - = inactive; ? = inconclusive; . = no result given; ! = not confirmed by another sample; [ ] = remark or other dose. Unless noted, calls follow the shape of the dose curve; as a rule, active = well fitted curve in the direction sought with a large enough effect; inconclusive = small, poorly fitted or top-dose-only effect, or another doubt; inactive = no such curve, though single readings can be large; an effect the other way counts as inactive or inconclusive.

SMILES | RE007 growth inh | Cycloheximide cs | Shiga inhibitor | LmPK inh | Giardia FBPA inh | TbPYK inhibitor
O=C(NCCCNC(=O)c1ccc(Cl)cc1Cl)c1ccccn1 | - | - | - | - | - | -
COc1ccc(CCN2CN(S(=O)(=O)c3ccc(C)cc3)c3nc4ccccc4nc32)cc1OC | - | - | - | - | - | -
O=C1c2ccccc2C(=O)N1SC1CCCCC1 | 45µM | - | - | - | - | ?
N#C/C(=C\c1ccc(N2CCCCC2)o1)C(N)=O | - | 17 | - | - | - | -
Cc1cc(C)n(Cc2ccc(NC(=O)c3nn(C)cc3[N+](=O)[O-])cc2)n1 | - | - | - | - | - | -
CS/C(N)=N/N=C/c1ccc2c(c1)OCO2 | - | 25.1 | 71.0 | ? | - | -
Cc1c(C(=O)Nc2cc(F)ccc2F)sc2nc3n(c(=O)c12)CCCCC3 | - | 36 | - | - | . | -
O=C(O)c1ccc(COc2ccc(Cl)cc2)o1 | - | 24.2 | - | - | - | -
CC(C)c1ccc(NC(=O)Cc2ccc(NC(=O)N3CCCCc4ccccc43)cc2)cc1 | . | . | . | . | . | -
COc1ccccc1N1CC(C(=O)Nc2ccc(N3CCOCC3)cc2)CC1=O (centres undefined) | - | . | . | . | . | -
O=C(NC(=S)Nc1nc2c(s1)CCCC2)c1ccccc1 | . | 58 | 95 | - | ? | -
CCn1c(C(=O)Nc2cc(C)cc(C)c2)cc2sc(Cl)cc21 | . | . | . | . | . | -
Cc1c(C(=O)O)oc2c(F)cccc12 | - | - | - | - | - | -
CN(C)N=Nc1ccc(S(N)(=O)=O)cc1 | - | - | - | - | - | -
O=S(=O)(Nc1nc2c(s1)CCCC2)c1ccc2ccccc2c1 | - | - | - | - | - | -
O=C(NC(=S)NCc1cccnc1)c1cc2ccccc2o1 | - | 30 | - | - | - | -
O=C1CC2C(CC(OC(=O)c3ccc(-c4ccccc4)cc3)C2CO)O1 (centres undefined) | - | 30.1 | 49.0 | - | - | -
CCN(CC)c1ccc(/C=N/NC(=O)CN2CCCc3ccccc32)cc1 | - | - | - | - | - | -
COc1ccc2cc(C3CC(c4ccco4)=NN3S(=O)(=O)c3ccccc3)c(Cl)nc2c1 (centres undefined) | - | - | 33 | - | - | -
COc1ncnc2c1oc1ccccc12 | - | 48 | 112 | - | - | -
COC(=O)C(Cc1cnc(Cl)s1)(C(=O)OC)c1ccc([N+](=O)[O-])cc1 | - | - | - | - | - | -
COc1ccc(S(=O)(=O)NCC(c2ccco2)N2CCN(c3ccccc3F)CC2)cc1C (centres undefined) | . | . | . | . | . | -
Fc1ccc(-c2csc(/C=C/c3ccc4c(c3)OCO4)n2)cc1 | - | 20 | 39 | - | - | -
COc1ccc(-n2c(SCc3ccccc3F)nc3c([nH]c4ccccc43)c2=O)cc1OC | . | . | . | . | . | -
CCCC(=O)Nc1nc(-c2ccc3c(c2)OCCO3)cs1 | - | 40 | 93 | - | - | -
SMILES | RE007 growth inh | Cycloheximide cs | Shiga inhibitor | LmPK inh | Giardia FBPA inh | TbPYK inhibitor
CN=C1C([N+](=O)[O-])=CC=C2C1=NC1(CCCCC1)N2O | - | - | - | - | 5µM | -
CCOC(=O)c1cc(-c2ccc(C)cc2)n(CCC(=O)Nc2nc3c(C)cccc3s2)c1C | . | . | . | . | . | -
CCOc1ccc(N2C(=O)CC(N3CCC(NC(=O)Nc4ccccc4)CC3)C2=O)cc1 (centres undefined) | 22µM | - | - | - | - | -
O=C(/C=C/c1cccc(F)c1)Nc1nccs1 | - | 46.5 | 117.2 | - | - | -
O=C(/C=C/Nc1ccccc1C(=O)O)c1cccs1 | - | 33 | 75 | ? | - | -
COc1cc(C=C(c2nc3ccccc3s2)c2nc3ccccc3s2)cc(OC)c1O | - | 16.6 | - | - | ? | -
O=C(CSc1nncc2ccccc12)Nc1cccc(C(=O)O)c1 | - | 40 | 99 | - | ? | -
C=C(C)C1CC=C(C)/C(=N/NC(=O)COc2ccccc2Cl)C1 (centres undefined) | - | - | - | - | - | -
Cc1occc1-c1nnc(SCC(=O)Nc2ccccn2)o1 | - | 17.1 | 38.0 | - | - | -
O=C(c1cc(COc2c(F)cccc2F)on1)N1CCN(C2CCCCC2)C(=O)C1 | - | - | - | - | - | -
CCOc1cccc(C(=O)Nc2cccc(C(=O)NC(C)(C)C)c2)c1 | - | - | - | - | - | -
Cc1cc(C)c2sc(NNC(=O)C3COc4ccccc4O3)nc2c1 (centres undefined) | - | - | - | - | - | -
Cc1occc1C(=O)N=Nc1c(O)[nH]c2ccc(Br)cc12 | . | 33 | 75 | - | - | .
COc1ccc(C(=O)CSc2nncn2C)cc1 | - | - | - | - | - | -
CC(NC(=O)c1ccc2nc(Cc3ccccc3)oc2c1)c1ccccc1 (centres undefined) | . | . | . | . | . | -
Cc1cc(C)n(CCNC(=O)[C@H]2O[C@@H](n3ccc(=O)[nH]c3=O)[C@H](O)[C@@H]2O)n1 | - | . | . | . | . | -
C=CCn1c(COc2ccc3c(c2)CCCC3)nnc1SCC(=O)Nc1cccc(SC)c1 | - | 47 | 58 | - | - | -
Cc1ccc2[nH]c3c(c2c1)CC/C(=C/c1ccccc1)C3=O | - | 23 | - | - | - | -
CCn1nnnc1SCC(=O)N1CCN(Cc2ccc3c(c2)OCCO3)CC1 | - | . | . | . | . | -
O=C(NCc1cccs1)C(=O)NCC1OCCCN1S(=O)(=O)c1cc(F)ccc1F (centres undefined) | - | - | - | - | . | -
COc1cc(NC(=O)C2CC2)c(OC)cc1NC(=O)c1ccco1 | - | - | - | - | . | -
CCn1c(COc2ccccc2OC)nc2ccccc21 | - | 13 | - | - | - | -
Cc1ccc2nc(N3CCN(C)CC3)[nH]c2c1 | - | 48 | 67 | - | - | -
CCOc1ccc(CCNC(=O)c2ccc3c(c2)N(Cc2ccccc2F)C(=O)c2ccccc2S3=O)cc1OCC (centres undefined) | . | . | . | . | . | -
Nn1c(SCC(=O)NC2CCCCC2)nnc1-c1ccccc1F | - | . | . | . | . | -
SMILES | RE007 growth inh | Cycloheximide cs | Shiga inhibitor | LmPK inh | Giardia FBPA inh | TbPYK inhibitor
CCOc1ccc(-c2nc(=S)[nH][nH]2)cc1 | - | 41 | - | - | - | -
Fc1ccccc1Cn1nnc(-c2ccc3c(c2)OCO3)n1 | - | 43 | 88 | - | - | -
O=C(CCC(=O)Nc1ccc(F)cc1)N/N=C/c1ccncc1 | - | - | - | -[11.5 µM] | - | -
NS(=O)(=O)c1cccc(NC(=O)CCSc2ccccc2Cl)c1 | - | 61 | 68 | - | - | -
CCOC(=O)c1ccc(NC(=O)CC2C(=O)N(c3ccccc3)C(=O)N2C2CCCCC2)cc1 (centres undefined) | . | . | . | . | . | -
COc1ccc(-n2nnnc2SCC(=O)NC(=O)Nc2ccc3c(c2)OCCO3)cc1 | - | 21 | 92 | - | - | -

Screens (PubChem)
